# Test results as given in the antibiotic and cytotoxicity screens of Wong et al. (2023).
# Among all 39,000 compounds or so, about 500 (1.3%) were called active. What follows is part of a selection rich in actives, with near analogues and random picks from the rest.
# System: S. aureus RN4220
# Assay: growth inhibition call (relative growth <= 0.2)
# Conditions: 50 µM
row,Structure (SMILES),growth inhibition call
1,Cc1ccc(NC(=O)Nc2cc(C(F)(F)F)ccc2F)cc1Nc1ccc2c(c1)NC(=O)/C2=C\c1ccc[nH]1,inactive
2,COc1cccc2c1C(=O)c1c(O)c3c(c(O)c1C2=O)CC(O)(C(=O)CO)CC3OC1CC(N)C(O)C(C)O1 (stereo not drawn) [listing 2 of 2 here],inactive
3,C[C@@H]1CN([C@H](C)CO)C(=O)CCCn2cc(nn2)CO[C@H]1CN(C)C(=O)Nc1ccc(C(F)(F)F)cc1,active
4,O=C(O)c1cn(C2CC2)c2cc(N3CCC(O)(COc4ccc(N5C[C@H](CO)OC5=O)cc4F)CC3)c(F)cc2c1=O,inactive
5,C[C@@H]1CN([C@@H](C)CO)C(=O)Cc2cc(NC(=O)Cc3cn(C)c4ccccc34)ccc2O[C@H]1CN(C)Cc1ccc(Oc2ccccc2)cc1,inactive
6,CC1CN(c2c(F)c(N)c3c(=O)c(C(=O)O)cn(C4CC4)c3c2F)CC(C)N1 (stereo not drawn),inactive
7,C[N+](C)(C)CCCCNC(=O)[C@@H]1C[C@@H]2C(=O)N[C@@H](CCCC[N+](C)(C)C)C(=O)N2[C@@H]1c1cccc(OCCO)c1,inactive
8,CO/N=C(\C(=O)N[C@@H]1C(=O)N2C(C(=O)O)=C(CSc3nnnn3C)CS[C@H]12)c1csc(N)n1,inactive
9,CO[C@H](CN(C)C(=O)C1CCOCC1)[C@@H](C)CN(C(=O)Nc1ccc(C(F)(F)F)cc1)[C@H](C)CO,active
10,O=C1O[C@@H](c2ccccc2)[C@@H](c2ccccc2)N2[C@@H](c3ccc(O)cc3)[C@]3(C(=O)Nc4ccc(C#CC5=CCCCC5)cc43)[C@@H](C(=O)O)[C@H]12,active
11,CC(C)NC(=O)NCC[C@H]1CC[C@H](NC(=O)CN(C)C)[C@@H](CO)O1,inactive
12,COC(=O)CC1C(C)(C)C(OC(C)=O)C2CC3=C4CC(=O)OC(c5ccoc5)C4(C)CCC3C1(C)C2=O (stereo not drawn),inactive
13,C[C@H](CO)N1C[C@H](C)[C@H](CN(C)C(=O)c2ccccc2)OCCCC[C@H](C)Oc2ccc(NC(=O)CCC(F)(F)F)cc2C1=O,inactive
14,C[C@H]1CN([C@@H](C)CO)S(=O)(=O)c2ccc(C#Cc3ccc(F)cc3)cc2O[C@H]1CN(C)C(=O)CN(C)C,active
15,COC(=O)c1cccnc1,inactive
16,C[C@H](N)C(=O)NCC(=O)N[C@H]1CSSC[C@@H](C(=O)O)NC(=O)[C@H](CO)NC(=O)[C@H]([C@@H](C)O)NC(=O)[C@H](Cc2ccccc2)NC(=O)[C@H]([C@@H](C)O)NC(=O)[C@H](CCCCN)NC(=O)[C@H](Cc2c[nH]c3ccccc23)NC(=O)[C@H](Cc2ccccc2)NC(=O)[C@H](Cc2ccccc2)NC(=O)[C@H](CC(N)=O)NC(=O)[C@H](CCCCN)NC1=O,inactive
17,N=C(N)c1ccc(OCCCCCOc2ccc(C(=N)N)cc2)cc1.O=S(=O)(O)CCO.O=S(=O)(O)CCO,active
18,CS(=O)(=O)CCOC(=O)C1=CC(CCCO)=C[C@@H](c2ccc(CN3CCCC3)cc2)N(Cc2sc3ccccc3c2Cl)C=C1C(=O)OCCS(C)(=O)=O,active
19,C=CC[C@@H](CC(=O)NCCO)C(=O)NC[C@@H](OC(=O)[C@@H](CC=C)CC(=O)OC(C)(C)C)c1ccccc1,inactive
20,CC1=C(C(=O)O)N2C(=O)[C@@H](NC(=O)[C@@H](N)c3ccccc3)[C@H]2SC1,inactive
21,CC(=O)Oc1cccc(O)c1,inactive
22,C[C@@H](O)c1cccc(C(F)(F)F)c1,inactive

row,Structure (SMILES),growth inhibition call
1,Cn1c(=O)c2cc(S(=O)(=O)NCCC(=O)NC3CCCC3)ccc2n(C)c1=O,inactive
2,Cc1ccc(S(=O)(=O)N2CCN(CC(=O)N/N=C/c3ccccn3)CC2)cc1,inactive
3,C[C@H]1CNC(=O)O1,inactive
4,C[C@@H]1CN([C@H](C)CO)C(=O)c2ccccc2-c2ccccc2CO[C@@H]1CN(C)Cc1ccc(C(F)(F)F)cc1,inactive
5,COc1ccc(C2=C(N)C(=O)NC2=O)cc1OC,inactive
6,COc1cccc2c1C(=O)c1c(O)c3c(c(O)c1C2=O)CC(O)(C(=O)CO)CC3OC1CC(N)C(O)C(C)O1 (stereo not drawn) [listing 1 of 2 here],inactive
7,CC[C@@H]1OC(=O)C[C@@H](O)[C@H](C)[C@@H](O[C@@H]2O[C@H](C)[C@@H](O)[C@H](N(C)C)[C@H]2O)[C@@H](CCN2C[C@H](C)C[C@H](C)C2)C[C@@H](C)C(=O)/C=C/C(C)=C\[C@@H]1CO[C@@H]1O[C@H](C)[C@@H](O)[C@@H](OC)[C@H]1OC,active
8,O=C(C[C@H]1CC[C@@H]2[C@H](COC[C@@H](O)CN2C(=O)Nc2ccc(C(F)(F)F)cc2)O1)NCc1ccncn1,inactive
9,C[C@H]1CN([C@@H](C)CO)C(=O)CCCn2nncc2CO[C@@H]1CN(C)S(=O)(=O)c1ccc(Oc2ccccc2)cc1,inactive
10,CCCC1CC(C(=O)NC(C(C)Cl)C2OC(SC)C(O)C(O)C2O)N(C)C1.Cl (stereo not drawn),active
11,CO[C@@H]1CN(C)C(=O)c2cc(NC(=O)C3CC3)ccc2OC[C@@H](C)N(C(=O)Nc2ccc(C(F)(F)F)cc2)C[C@H]1C,inactive
12,Cc1cc(OC(=O)c2c(C)cc(O)cc2O)cc(O)c1C(=O)O,inactive
13,Cc1cc(O)c(C=O)c(O)c1C(=O)O,inactive
14,C[C@@H]1CN([C@H](C)CO)C(=O)c2cc(NC(=O)CCC(F)(F)F)ccc2O[C@@H]1CN(C)C(=O)Nc1ccc(C(F)(F)F)cc1,inactive
15,Cc1cc(CC(=O)O)n(C)c1C(=O)c1ccc(Cl)cc1,inactive
16,CN(C)CC(=O)N[C@H]1C=C[C@H](CC(=O)O)O[C@H]1CO,inactive
17,O=C(C[C@H]1C[C@@H]2c3cc(NS(=O)(=O)c4ccc(F)cc4)ccc3O[C@@H]2[C@@H](CO)O1)NC1CCCCC1,inactive
18,Cc1noc(C)c1S(=O)(=O)N(C)C[C@@H]1OCCCC[C@@H](C)Oc2ccc(NC(=O)Nc3ccc(C(F)(F)F)cc3)cc2C(=O)N([C@@H](C)CO)C[C@@H]1C,inactive
19,C[C@@H]1CN([C@@H](C)CO)C(=O)Cc2cc(NC(=O)c3ccncc3)ccc2O[C@@H]1CN(C)S(=O)(=O)c1ccc(F)cc1,inactive
20,C[C@H]1CN([C@@H](C)CO)C(=O)Cc2cc(NC(=O)CCN3CCOCC3)ccc2O[C@H]1CN(C)Cc1ccccc1,inactive
21,OC[C@@H]1CCCCN1,inactive
